For orientation: AC50 means the concentration giving half of the maximal activity seen.

Several values for one entry are separate records, joined by “and”; a condition that tells them apart may be missing. Identical values can stand only once. A structure can be active in one record and inactive in another. Activity calls are given as the source filed them. Rule for the calls: active = hit-call score of the fitted dose curve at least 0.9, where 1 is the maximum; inactive = score below 0.9.

Read-out in this assay: Interleukin-8 (IL8), CXCL8 (gene 3576)
The experiment in a line: BSK_IMphg_IL8: BioMAP Diversity Plus: IMphg Assay for Interleukin-8 (IL8) Biomarker Activity (AID 2284277). The conditions noted are these: primary human endothelial cells with macrophages. The protocol: BSK_IMphg is a cell-based, multiplexed-readout assay that uses venular endothelial cells and macrophages, a human vascular primary cell, with measurements taken at 24 hours after chemical dosing in a microplate: 96-well plate.BSK_IMphg_IL8 is an assay component measured in the BSK_IMphg assay. It measures IL-8 antibody related to regulation of gene expression using ELISA technology.Data from the assay component BSK_IMphg_IL8 was analyzed at the endpoint, BSK_IMphg_IL8, in the positive analysis fitting direction relative to DMSO as the negative control and baseline of activity. Using a type of binding reporter, gain or loss-of-signal activity can be used to understand protein changes. To generalize the intended target to other relatable targets, this assay endpoint is annotated to the 'cytokine' intended target family, where the subfamily is 'interleukins'.
The levels of cell surface (or secreted, indicated by the prefix "s") biomarker endpoints were measured by ELISA. Overt cytotoxicity to cells in confluent adherent cultures (all systems other than the BT system) was assessed by measuring total protein levels using sulforhodamine B (SRB) staining in parallel cultures at the time of biomarker measurements, indicated as SRB endpoints. For proliferation assays for adherent cell types, individual cell types are cultured at sub-confluence and relative cell numbers quantified by SRB staining at time points optimized for each system (48 h: 3C and CASM3C systems; 72 h: BT and HDF3CGF systems; 96 h: SAg system). SRB was performed by staining cells with 0.1% SRB after fixation with 10% TCA and reading wells at 560 nm.Viability and proliferation of PBMC (T cells) was quantified by Alamar Blue reduction for the SAg and BT systems. For PBMC viability (referred to as PBMC Cytotoxicity within the assay endpoint names), cells were plated (75,000/well in a 96-well plate) and then chemical samples added for 1 h before addition of activators, SEB and TSST-1 (20 ng/mL final concentration each). Cells were incubated for 90 h. Then, Alamar Blue (20 uL/well) (Invitrogen, Cat DAL1100) was added for 6 h, and the plates were read with a fluorescence microplate reader at 546/580 nm (excitation/emission). For PBMC proliferation, cells were plated and activated as above but incubated for only 16 h prior to addition of Alamar Blue. Plates were read after 6 h.
As to `FC(F)(F)C(F)(F)C(F)(F)C(F)(F)C(F)(F)CCI`, the result was inactive.
Same read-out and setting: in the case of `CC(C)(C)C(=O)CC(=O)C(F)(F)C(F)(F)C(F)(F)F` it was “inactive”; in that of `C=CC(F)(F)C(F)(F)C(F)(F)C(F)(F)C(F)(F)C(F)(F)C(F)(F)C(F)(F)F`, “inactive”; in that of `FC(F)(F)C(F)(F)C(F)(F)C(F)(F)C(F)(F)C(F)(F)C(F)(F)Br`, “inactive”.
`O=S(=O)(OCC(F)F)C(F)(F)F`: the outcome was inactive.
As to `FC(F)(F)C(F)(F)C(F)(F)C(F)(F)C(F)(F)C(F)(F)CCS`, the result was inactive and the AC50 is 0.876 µM (active).
Consider `O=P(O)(O)OCCC(F)(F)C(F)(F)C(F)(F)C(F)(F)C(F)(F)C(F)(F)F`, for which the result was inactive.
Still for that read-out and setting: the result for `CCCCCCCCC(F)(F)C(F)(F)C(F)(F)C(F)(F)C(F)(F)C(F)(F)F` reads “inactive”; that for `FC(F)(F)C(F)(F)C(F)(F)C(F)(F)C(F)(F)C(F)(F)C(F)(F)C(F)(F)CCS`, “inactive”.
Take `C=C(C)C(=O)OCC(F)(F)C(F)(F)C(F)(F)C(F)(F)C(F)(F)C(F)(F)C(F)(F)F`: the result was inactive.
In the case of `OCCCC(F)(F)C(F)(F)C(F)(F)C(F)(F)C(F)(F)C(F)(F)C(F)(F)F`, the AC50 was 47.5 µM (active) and the result was inactive.
Regarding `FC(F)(F)C(F)(F)C(F)(F)N(C(F)(F)C(F)(F)C(F)(F)F)C(F)(F)C(F)(F)C(F)(F)F`, the result was inactive.
On to `O=C(O)C(F)(F)C(F)(F)C(F)(F)F`, for which the outcome was inactive.
Take `N=C(N)C(F)(F)C(F)(F)C(F)(F)C(F)(F)C(F)(F)C(F)(F)C(F)(F)F`: the outcome was inactive and the half-maximal activity concentration (AC50) was 30 µM (active).
On to `FC(F)(F)C(F)(F)C(F)(F)CI`, for which the outcome was inactive.
On the same count and under the same terms, the result for `C=C(C)C(=O)OCCC(F)(F)C(F)(F)C(F)(F)C(F)(F)C(F)(C(F)(F)F)C(F)(F)F` reads “inactive”.
Take `O=C(O)C=C(C(F)(F)F)C(F)(F)F`: the AC50 was 6.29 µM (active) and 10.8 µM (active).
In the case of `O=C(O)C(F)(F)C(F)(F)C(F)F`, the result was inactive.
For `C=C(C)C(=O)OCC(F)(F)C(F)(F)C(F)(F)F`, the result was inactive.
`FC(F)(F)C(F)(F)CNCC(F)(F)C(F)(F)F`: the result was inactive.
On the same count and under the same terms, in the case of `FC(F)(F)C(F)(F)C(F)(F)C(F)(F)C(F)(F)C(F)(F)CC1CO1` (stereo not given) it was “inactive”; in that of `O=C(O)C(F)(F)C(F)(F)C(F)(F)C(F)(F)C(F)(F)C(F)(F)C(F)(F)C(F)(F)C(F)(F)C(F)F`, “inactive”.
Still for that read-out and setting: the result for `C=CC(=O)OCC(F)(F)C(F)(F)C(F)(F)C(F)(F)C(F)(F)C(F)(F)C(F)(F)F` reads “inactive”.
The same measure, in the same setting: in the case of `O=S(=O)(O)C(F)(F)C(F)(F)C(F)(F)C(F)(F)C(F)(F)C(F)(F)C(F)(F)F` it was “inactive”.
Turning to `O=S(=O)(OCCOC(F)(F)F)C(F)(F)F`, the result was inactive.
The same measure, in the same setting: in the case of `O=C(O)C(F)(F)C(F)(F)C(F)(F)C(F)(F)C(F)(F)C(F)(F)C(F)(F)C(F)(F)Cl` it was “inactive”; in that of `OCCCC(F)(F)C(F)(F)C(F)(F)F`, “inactive”.
The same measure, in the same setting: the result for `NC(=O)C(F)(F)C(F)(F)C(F)(F)C(F)(F)F` reads “inactive”; that for `OCC(F)(F)C(F)(F)C(F)(F)C(F)(F)C(F)(F)C(F)(F)F`, “inactive”; that for `OCC(F)(F)C(F)(F)C(F)(F)C(F)F`, “inactive”.
Same read-out and setting: in the case of `O=C(O)C(F)(OC(F)(F)C(F)(OC(F)(F)C(F)(OC(F)(F)C(F)(F)C(F)(F)F)C(F)(F)F)C(F)(F)F)C(F)(F)F` (stereo not given) it was “inactive”.
Consider `O=C(CC(=O)C(F)(F)C(F)(F)F)C(F)(F)F`, for which the outcome was inactive.
Still for that read-out and setting: in the case of `COC(=O)CCC(F)(F)C(F)(F)C(F)(F)C(F)(F)F` it was “inactive”.
On to `OCC(F)(F)C(F)(F)C(F)(F)F`, for which the outcome was inactive.
The same measure, in the same setting: the result for `FC(F)(F)C(F)(F)C(F)(F)C(F)(F)CCI` reads “inactive”; that for `CCO[Si](CCC(F)(F)C(F)(F)C(F)(F)C(F)(F)C(F)(F)C(F)(F)F)(OCC)OCC`, “inactive”.
Same read-out and setting: in the case of `FC(F)(F)C(F)(F)C(F)(F)C(F)(F)C(F)(F)C(F)(F)C(F)(F)C(F)(F)F` it was “inactive”.
